The list is not random: actives were taken first. Their share in the collection is about 2.4%.
Pf gametocyte – kills late stage P. falciparum gametocytes | inhibition, % at 10.9 µM | AID 743093 | P. falciparum stage V gametocytes, ATP luminescence, 24 h | hit rate 0.065% among 150,000;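 active = inhibition above the mean plus 3 SD of compounds within the control limits, set per campaign, cut at about 38% in these data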
MEKK2 mut-MEK5 – signal of MEK5 binding to mutant human MEKK2 PB1 domain; bead flow cytometry, Alexa488-MEK5 binding to MEKK2 mutant; percent response, % at 10 µM; hit rate 0.35% among 290,000; AID 1530; in the data active = percent response above about 24%, passing the limit was not always enough
MEKK3 PB1 HTS – MEKK3-MEK5 PB1 interaction, increase or decrease; AID 1529; hit rate 1.4% among 290,000; bead-based flow cytometry, Alexa488-MEK5 binding to MEKK3; actives lie on both sides; 0 = blocked by unlabeled MEK5, 100 = vehicle; binding response (% of control), % at 10 µM;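 active = binding response more than 3 SD above or below the average of its plate-row segment, actives on both sides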;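 also: Alexa488 bead fluorescence after subtracting the streptavidin-only scavenger bead signal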
Target sequence (Q99759 whole entry, looked up): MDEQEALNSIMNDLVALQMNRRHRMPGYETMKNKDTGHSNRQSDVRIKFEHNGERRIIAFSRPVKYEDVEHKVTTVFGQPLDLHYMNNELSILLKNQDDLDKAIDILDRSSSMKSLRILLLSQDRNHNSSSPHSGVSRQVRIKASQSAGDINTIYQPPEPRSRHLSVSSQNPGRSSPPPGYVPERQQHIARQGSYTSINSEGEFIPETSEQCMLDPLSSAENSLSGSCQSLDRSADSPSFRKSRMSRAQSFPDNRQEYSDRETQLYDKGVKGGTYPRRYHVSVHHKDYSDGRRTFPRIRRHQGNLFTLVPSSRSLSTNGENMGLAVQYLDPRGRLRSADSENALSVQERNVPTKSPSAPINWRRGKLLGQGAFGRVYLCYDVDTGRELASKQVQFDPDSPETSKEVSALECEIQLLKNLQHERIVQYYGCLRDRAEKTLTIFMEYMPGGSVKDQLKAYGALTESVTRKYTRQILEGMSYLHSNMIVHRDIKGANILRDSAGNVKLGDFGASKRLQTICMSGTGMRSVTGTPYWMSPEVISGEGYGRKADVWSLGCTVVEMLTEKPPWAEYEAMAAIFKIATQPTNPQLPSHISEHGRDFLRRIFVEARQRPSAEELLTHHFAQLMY
MEKK2 WT-MEK5 – raises or lowers MEK5 binding to wildtype human MEKK2 PB1 domain; bead flow cytometry, Alexa488-MEK5 binding to MEKK2 WT; actives lie on both sides; Q9Y2U5; binding response (% of control), % at 10 µM; hit rate 1.1% among 290,000; AID 1531; in the data active = binding response below about 67% or above about 130%
Arbovirus anti – blocks arbovirus infection; hit rate 0.37% among 200,000; AID 1251; inhibition, % at 10 µM; arbovirus infection cell-based antiviral screen; in the data active = inhibition above about 30%
Of the large screens only hits and unclear results are named; the others gave an inactive call; [ ] = remark or other dose.

Nc1nn(-c2ccccc2)c(N)c1N=Nc1ccccc1F	MEKK3 PB1 HTS 129.0
Cc1ccc(C(C)C)c(OCc2nn(CC(=O)c3ccc(Cl)cc3)c3[n+]2CCCCC3)c1	MEKK2 WT-MEK5 192.0
O=C(c1cc(-c2ccccc2O)on1)N1CCc2ccccc2C1	Arbovirus anti 33 (no result: Pf gametocyte)
CC(C)=NOc1nc(N2CCOCC2)nc(N2CCOCC2)n1	none (no result: Arbovirus anti)
Cc1ccc(/C=C/C(=O)OCC(=O)Nc2cccc(S(=O)(=O)N(C)C)c2)o1	MEKK2 WT-MEK5 10
Cc1cc(=O)n2c3ccccc3n(CC(O)CN3CCC(C)CC3)c2c1C#N (centres undefined)	MEKK3 PB1 HTS 135
CCNC(=O)NC(=O)C(C)OC(=O)CCS(=O)(=O)c1ccc(C)cc1 (centres undefined)	none
CCCC(=O)N1CCN(c2nc3c(OC)ccc(Cl)c3s2)CC1	none (no result: Pf gametocyte, Arbovirus anti)
Cc1ccccc1OCC(O)CN1CCC(C)CC1 (centres undefined)	MEKK3 PB1 HTS 1.0[inhibitor], MEKK2 WT-MEK5 0.0[inhibitor]
COc1cccc(C(=O)Nc2cccc(C(=O)NC3=NN(c4c(Cl)cc(Cl)cc4Cl)C(=O)C3)c2)c1	Arbovirus anti 34
COc1ccccc1N1CCN(Cc2cc(=O)c(OCC(=O)NC(C)C)co2)CC1	none (no result: Pf gametocyte, Arbovirus anti)
C=CCN(C(=O)c1cccc(N2C(=O)C3CC=CC(C)C3C2=O)c1)c1ccccc1 (centres undefined)	Arbovirus anti 30.2 (no result: Pf gametocyte)
CSc1ccccc1NC(=O)CN(C)Cc1ccc(Br)cc1	none
O=C(Cn1ncc2c([nH]c3ccccc32)c1=O)Nc1ccc(CN2CCCCC2)cc1	MEKK2 mut-MEK5 25.0, MEKK2 WT-MEK5 147.0 (no result: Pf gametocyte, Arbovirus anti)
COc1cccc(C(=O)Nc2nc(-c3ccc4c(c3)OCO4)cs2)c1	Arbovirus anti 42 (no result: Pf gametocyte)
COc1ccc(-n2c(SCCNCCO)nc3sc4c(c3c2=O)CCCC4)cc1	MEKK2 mut-MEK5 24, MEKK2 WT-MEK5 144 (no result: Pf gametocyte, Arbovirus anti)
C=CCn1c(CNC(=O)c2cccs2)nnc1SCc1ccc(Cl)cc1Cl	Arbovirus anti 63
N/C(Cc1ccc([N+](=O)[O-])cc1)=N\OC(=O)CC1CCCCC1	Pf gametocyte 59
O=C(Cn1ncc2c([nH]c3ccccc32)c1=O)NCCc1ccc(Cl)cc1	none (no result: Pf gametocyte, Arbovirus anti)
O=C(CSc1nc(-c2ccccc2)nc2c1Cc1ccccc1O2)Nc1ccc(C(=O)O)cc1	Arbovirus anti 68
O=[N+]([O-])c1ccc(NC(=S)N2CCc3ccccc3C2)cc1	none
Cc1cc2ncn(CCC(=O)NC3CCCC3)c2cc1C	none
Cc1ccc(N2C(=S)SC3CS(=O)(=O)CC32)cc1 (centres undefined)	Pf gametocyte 38
O=C(O)c1ccccc1Nc1ccnc(C(F)(F)F)c1	none (no result: Pf gametocyte, Arbovirus anti)
COc1ccccc1/C=C/C=C1N=C(/C=C/c2ccc(Cl)cc2)OC/1=O	Arbovirus anti 35
COc1ccc(C(=O)NNC(=O)C2=NN(c3ccccc3)C(=O)CC2)cc1	none (no result: Pf gametocyte, Arbovirus anti)
COc1cc(/C=N\Nc2cc(=O)n(C)c(=O)n2C)ccc1O	none (no result: Pf gametocyte)
O=C(OCc1cnc(Cl)s1)c1cccc(Cl)c1	none
Cc1nnc2sc(SCc3cccc(Cl)c3)nn2c1=O	Arbovirus anti 30.5
N=C1/C(=C/c2cccs2)C(=O)N=C2SN=C(SCc3ccccc3)N12	Arbovirus anti 35
Cc1ccc(C(=O)N/C(=C\c2ccc(-c3ccc([N+](=O)[O-])cc3)o2)C(=O)NC2CCS(=O)(=O)C2)cc1 (centres undefined)	MEKK2 WT-MEK5 4.0
COc1cccc(C2/C(=C(/O)c3ccc4c(c3)OCO4)C(=O)C(=O)N2CCN2CCOCC2)c1 (centres undefined)	none (no result: Pf gametocyte, Arbovirus anti)
Cc1ccccc1CSc1nnc(NC(=O)C2COc3ccccc3O2)s1 (centres undefined)	Arbovirus anti 48 (no result: Pf gametocyte)
O=C(Nc1nc(-c2ccc3c(c2)OCO3)cs1)C1COc2ccccc2O1 (centres undefined)	Arbovirus anti 52 (no result: Pf gametocyte)
COc1cccc(C(=O)Nc2cccc(NC(=O)c3ccccc3Cl)c2)c1	none (no result: Arbovirus anti)
Oc1cccc(C(O)CNCc2ccc(OCc3ccc(Cl)cc3Cl)cc2)c1 (centres undefined)	MEKK2 WT-MEK5 155
CCNC(=O)CN(c1ccc(CC)cc1)S(C)(=O)=O	Arbovirus anti 46.2
Cc1ccc(/C=N/NC(=O)Cc2ccc(Cl)cc2)s1	none (no result: Pf gametocyte, Arbovirus anti)
Cc1cc(Br)cc(Cl)c1OC(=O)c1ccncc1	MEKK3 PB1 HTS 1.0[inhibitor], MEKK2 WT-MEK5 1.0[inhibitor] (no result: Pf gametocyte, Arbovirus anti)
C=CCN(CC=C)C(=S)NC(=O)Cc1cccc2ccccc12	Arbovirus anti 56
COc1cccc(C(=O)Nc2nc(-c3ccncc3)cs2)c1	none
C/C(=N\NC(=O)C(=O)Nc1cccc(Cl)c1C)c1ccncc1	none
O=C(NC1CCN(Cc2ccccc2)CC1)c1cccc(S(=O)(=O)Nc2cc(C(F)(F)F)ccc2Cl)c1	Arbovirus anti 33
O=S(=O)(c1ccc(-c2csc(Nc3ccc(Br)cc3)n2)cc1)N1CCCC1	MEKK2 WT-MEK5 -4.0
Cc1c(O)ccc(/C(Cc2ccc3ccccc3n2)=N\O)c1O	none
O=C(NCc1ccc2c(c1)OCO2)C(=O)NCC1OCCCN1S(=O)(=O)c1cc(F)ccc1F (centres undefined)	none (no result: Pf gametocyte, Arbovirus anti)
CCOC(=O)CNC(=O)c1ccc(OCC(F)(F)F)cc1	none
COc1ccc(CNCCC(c2ccc(F)cc2)c2ccc(OC)cc2)cc1 (centres undefined)	MEKK2 WT-MEK5 140
O=C(c1ccc(F)cc1)C(C(=O)N1CCCCC1)n1ccccc1=O (centres undefined)	none
CCCCCCc1cc2cc(C(=O)Nc3ccc(OC)cc3)c(=O)oc2cc1O	Arbovirus anti 47
O=C(Nc1ccc2ccccc2c1)c1cc(F)c(F)cc1Cl	none (no result: Arbovirus anti)
C[C@@H](C(=O)N1CCN(C(=O)OC(C)(C)C)CC1)n1cc(-c2cn([C@@H](C)C(=O)N3CCN(C(=O)OC(C)(C)C)CC3)nn2)nn1	MEKK2 WT-MEK5 4.0 (no result: Pf gametocyte, Arbovirus anti)
COC(=O)c1ccccc1NC(=O)C/C(C)=N/NC(=O)Cc1ccc(Cl)cc1	MEKK3 PB1 HTS 6.0[inhibitor], MEKK2 WT-MEK5 12[inhibitor] (no result: Pf gametocyte, Arbovirus anti)
COc1cc(C(=O)Nc2ccc3c(c2)CCN3C(C)=O)cc(OC)c1OC	MEKK2 WT-MEK5 173.0
Nc1nc(NC(=O)c2ccccc2)nn1-c1ccccc1	Pf gametocyte 58
Cc1ccc2ccc(C(Nc3cccc(C(F)(F)F)c3)c3cccnc3)c(O)c2n1 (centres undefined)	Pf gametocyte 39
COc1ccc(N2CCN(C(=O)CN(c3cccc(OC)c3)S(=O)(=O)c3ccccc3)CC2)cc1	none (no result: Pf gametocyte, Arbovirus anti)
Cc1ccc(NCC(=O)N/N=C\c2ccc[nH]2)cc1	none (no result: Arbovirus anti)
CC#CCN1c2ccccc2[C@]23C[C@@H](C(=O)OC)N(C(=O)c4cc(C)oc4C)C2=NC(C(=O)OC)=C(C(=O)OC)[C@H]13	none (no result: Pf gametocyte, Arbovirus anti)
COC(=O)c1cc(NC(=O)c2cccc(Cl)c2)c(=O)oc1/C=C/Nc1cc(C)cc(C)c1	MEKK2 mut-MEK5 558.0, MEKK3 PB1 HTS 68.0[inhibitor] (no result: Pf gametocyte, MEKK2 WT-MEK5)
